These results are taken from PubChem BioAssay (EPA / NIEHS).

What all share (settings): mRNA level, 48 h; actives raise or lower the signal
Read-out in test [1]: Cyclin D1 (CCND1), CCND1 (gene 595)
Description: LTEA_HepaRG_CCND1: Life Technologies and Expression Analysis (LTEA) Assay for Cyclin D1 (CCND1) using HepaRG (AID 2283451). Put shortly:
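Differentiated human HepaRG cells in serum-free induction medium were exposed 48 h to eight half-log concentrations up to 100 uM in 0.5% DMSO; mRNA quantified by TaqMan qRT-PCR, normalized to ACTB, GAPDH, POLR2A, fitted bidirectionally versus DMSO.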

Read-out in test [2]: catalase (CAT), CAT (gene 847)
The test can be described thus: LTEA_HepaRG_CAT: Life Technologies and Expression Analysis (LTEA) Assay for catalase (CAT) using HepaRG (AID 2283452). A digest of the protocol:
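HepaRG cells in serum-free induction medium, 0.5% DMSO vehicle, exposed 48 h in duplicate over 8 half-log concentrations from 100 uM. CAT mRNA measured by qRT-PCR, normalized to ACTB, GAPDH, POLR2A; bidirectional fit versus DMSO.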

Read-out in test [3]: flavin-containing dimethylaniline monooxygenases 3 (FMO3), FMO3 (gene 2328)
Description: LTEA_HepaRG_FMO3: Life Technologies and Expression Analysis (LTEA) Assay for flavin-containing dimethylaniline monooxygenases 3 (FMO3) using HepaRG (AID 2283453). Put shortly: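 Differentiated HepaRG cells in serum-free induction medium, exposed 48 h in duplicate to 8 half-log concentrations up to 100 uM in 0.5% DMSO. FMO3 mRNA by qRT-PCR, normalized to ACTB, GAPDH, POLR2A; bidirectional fit vs DMSO.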

Read-out in test [4]: Cytochrome P450 (CYP1A1), CYP1A1 (gene 1543)
The test can be described thus: LTEA_HepaRG_CYP1A1: Life Technologies and Expression Analysis (LTEA) Assay for Cytochrome P450 (CYP1A1) using HepaRG (AID 2283454). Put shortly: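 Differentiated HepaRG cells in serum-free induction medium were exposed in duplicate for 48 h to eight half-log concentrations up to 100 uM in 0.5% DMSO. CYP1A1 mRNA was quantified by TaqMan qRT-PCR, normalized to ACTB, GAPDH and POLR2A.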

Read-out in test [5]: CFLAR gene, CFLAR (gene 8837)
The test can be described thus: LTEA_HepaRG_CFLAR: Life Technologies and Expression Analysis (LTEA) Assay for CFLAR gene using HepaRG (AID 2283455). Put shortly:
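Differentiated HepaRG cells in serum-free induction medium were exposed 48 h in duplicate to eight half-log concentrations up to 100 uM in 0.5% DMSO; mRNA measured by TaqMan qRT-PCR, normalized to ACTB, GAPDH, POLR2A; bidirectional fitting versus DMSO.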

Read-out in test [6]: Forkhead box O1 (FOXO1), FOXO1 (gene 2308)
Description: LTEA_HepaRG_FOXO1: Life Technologies and Expression Analysis (LTEA) Assay for Forkhead box O1 (FOXO1) using HepaRG (AID 2283456). A digest of the protocol:
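Differentiated HepaRG cells, in serum-free induction medium with 0.5% DMSO, exposed 48 h in duplicate to 8-point half-log series from 100 uM. FOXO1 mRNA measured by TaqMan qRT-PCR, normalized to ACTB, GAPDH, POLR2A; bidirectional fit versus DMSO.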

Read-out in test [7]: growth arrest and DNA damage 45 (GADD45A), GADD45A (gene 1647)
The test can be described thus: LTEA_HepaRG_GADD45A: Life Technologies and Expression Analysis (LTEA) Assay for growth arrest and DNA damage 45 (GADD45A) using HepaRG (AID 2283458). Put shortly: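 Cells plated and cultured 48 h, switched to serum-free induction medium, then dosed for 48 h (100 uM top, half-log dilutions, 0.5% DMSO). RNA was isolated and transcript measured by Fluidigm qRT-PCR.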

Read-out in test [8]: Forkhead box O3 (FOXO3), FOXO3 (gene 2309)
Description: LTEA_HepaRG_FOXO3: Life Technologies and Expression Analysis (LTEA) Assay for Forkhead box O3 (FOXO3) using HepaRG (AID 2283459). A digest of the protocol:
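Differentiated human HepaRG cells, 48 h post-plating, exposed in duplicate for 48 h in serum-free induction medium; 8-point half-log series from 100 uM in 0.5% DMSO. FOXO3 mRNA by TaqMan qRT-PCR, normalized to ACTB/GAPDH/POLR2A; bidirectional fit versus DMSO.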

Read-out in test [9]: ABC Transporter (ABCB1), ABCB1 (gene 5243)
Description: LTEA_HepaRG_ABCB1: Life Technologies and Expression Analysis (LTEA) Assay for ABC Transporter (ABCB1) using HepaRG (AID 2283460). A digest of the protocol: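 HepaRG cells exposed in duplicate for 48 h in serum-free induction medium to eight half-log concentrations up to 100 uM in 0.5% DMSO. ABCB1 mRNA quantified by qRT-PCR, normalised to ACTB, GAPDH and POLR2A; fitted bidirectionally versus DMSO.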

Read-out in test [10]: growth arrest and DNA damage 45 (GADD45B), GADD45B (gene 4616)
The test can be described thus: LTEA_HepaRG_GADD45B: Life Technologies and Expression Analysis (LTEA) Assay for growth arrest and DNA damage 45 (GADD45B) using HepaRG (AID 2283461). Put shortly: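 Differentiated HepaRG cells, plated 48 h then switched to serum-free induction medium, were exposed 48 h in duplicate to eight half-log concentrations from 100 uM in 0.5% DMSO; mRNA quantified by qRT-PCR, normalized to ACTB/GAPDH/POLR2A, bidirectional fit versus DMSO.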

Read-out in test [11]: ABC Transporter (ABCC3), ABCC3 (gene 8714)
The test can be described thus: LTEA_HepaRG_ABCC3: Life Technologies and Expression Analysis (LTEA) Assay for ABC Transporter (ABCC3) using HepaRG (AID 2283462). A digest of the protocol:
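HepaRG cells in serum-free induction medium were exposed for 48 h in duplicate to 8-point half-log concentrations topping at 100 uM in 0.5% DMSO. ABCC3 mRNA was measured by qRT-PCR normalized to ACTB, GAPDH and POLR2A, with bidirectional fitting versus DMSO.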

Read-out in test [12]: ABC Transporter (ABCB11), ABCB11 (gene 8647)
Description: LTEA_HepaRG_ABCB11: Life Technologies and Expression Analysis (LTEA) Assay for ABC Transporter (ABCB11) using HepaRG (AID 2283463). Put shortly: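 Differentiated human HepaRG cells in serum-free induction medium, dosed in duplicate for 48 h. Eight-point half-log series from 100 uM in 0.5% DMSO; ABCB11 mRNA by qRT-PCR, normalized to ACTB, GAPDH, POLR2A, fitted bidirectionally versus DMSO.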

Read-out in test [13]: ABC Transporter (ABCC2), ABCC2 (gene 1244)
The test can be described thus: LTEA_HepaRG_ABCC2: Life Technologies and Expression Analysis (LTEA) Assay for ABC Transporter (ABCC2) using HepaRG (AID 2283464). Put shortly: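 HepaRG cells were plated 48 h, switched to serum-free induction medium, then exposed in duplicate for 48 h to 8 concentrations (top 100 uM, half-log steps, 0.5% DMSO). ABCC2 mRNA was measured by qRT-PCR normalized to ACTB/GAPDH/POLR2A; bidirectional fitting versus DMSO.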

Read-out in test [14]: Broad substrate specificity ATP-binding cassette transporter ABCG2 (Homo sapiens) (UniProt Q9UNQ0)
Description: LTEA_HepaRG_ABCG2: Life Technologies and Expression Analysis (LTEA) Assay for ABC Transporter (ABCG2) using HepaRG (AID 2283465). Put shortly: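 Differentiated HepaRG cells were exposed for 48 h in serum-free induction medium to 8 half-log concentrations, top 100 uM, in 0.5% DMSO. ABCG2 mRNA was measured by qRT-PCR, normalized to ACTB, GAPDH and POLR2A, with bidirectional fitting versus DMSO.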

Read-out in test [15]: ATP-citrate lyase (ACLY), ACLY (gene 47)
The test can be described thus: LTEA_HepaRG_ACLY: Life Technologies and Expression Analysis (LTEA) Assay for ATP-citrate lyase (ACLY) using HepaRG (AID 2283466). Put shortly: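 Differentiated HepaRG cells exposed 48 h in serum-free induction medium to eight half-log concentrations up to 100 uM in 0.5% DMSO, duplicates. Transcript measured by Fluidigm TaqMan qRT-PCR, normalized to ACTB, GAPDH, POLR2A; bidirectional fit versus DMSO.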

Read-out in test [16]: Peroxisomal acyl-coenzyme A oxidase 1 (ACOX1) gene, ACOX1 (gene 51)
Description: LTEA_HepaRG_ACOX1: Life Technologies and Expression Analysis (LTEA) Assay for Peroxisomal acyl-coenzyme A oxidase 1 (ACOX1) gene using HepaRG (AID 2283467). A digest of the protocol:
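HepaRG cells, plated 48 h then switched to serum-free induction medium, were exposed in duplicate for 48 h to 8-point half-log concentrations up to 100 uM in 0.5% DMSO. ACOX1 mRNA was measured by qRT-PCR, normalized to ACTB/GAPDH/POLR2A, and fitted bidirectionally versus DMSO.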

Read-out in test [17]: Alkaline Phosphatase, Placental (ALPP) gene, ALPP (gene 250)
Description: LTEA_HepaRG_ALPP: Life Technologies and Expression Analysis (LTEA) Assay for Alkaline Phosphatase, Placental (ALPP) gene using HepaRG (AID 2283468). A digest of the protocol: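 Differentiated human HepaRG cells were plated and cultured 48 h, then exposed in duplicate for 48 h in serum-free induction medium to eight half-log concentrations from 100 uM in 0.5% DMSO. ALPP mRNA was measured by TaqMan qRT-PCR, normalized to ACTB, GAPDH, POLR2A.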

Read-out in test [18]: Bcl-2 (BAD) gene, BAD (gene 572)
Description: LTEA_HepaRG_BAD: Life Technologies and Expression Analysis (LTEA) Assay for Bcl-2 (BAD) gene using HepaRG (AID 2283469). Put shortly:
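Differentiated HepaRG cells were exposed in duplicate in 0.5% DMSO for 48 h to eight-point half-log concentrations up to 100 uM. BAD mRNA was measured by Fluidigm TaqMan qRT-PCR, normalized to ACTB, GAPDH and POLR2A, and fitted bidirectionally against DMSO.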

Read-out in test [19]: Bcl-2 (BAX) gene, BAX (gene 581)
Description: LTEA_HepaRG_BAX: Life Technologies and Expression Analysis (LTEA) Assay for Bcl-2 (BAX) gene using HepaRG (AID 2283470). A digest of the protocol:
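HepaRG (human liver), 48 h exposure, duplicate wells. 8-pt curve, half-log from 100 uM, 0.5% DMSO. BAX transcript by TaqMan qRT-PCR; ACTB/GAPDH/POLR2A normalization; gain or loss vs DMSO baseline.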

In general, AC50 refers to the concentration at which the activity in the assay is half-maximal.

The source made the active and inactive calls. How the source made its calls: active means hit-call score of the fitted dose curve at least 0.9, where 1 is the maximum; inactive means score below 0.9.

Broad substrate specificity ATP-binding cassette transporter ABCG2 (Homo sapiens), sequence (Q9UNQ0 whole entry, looked up): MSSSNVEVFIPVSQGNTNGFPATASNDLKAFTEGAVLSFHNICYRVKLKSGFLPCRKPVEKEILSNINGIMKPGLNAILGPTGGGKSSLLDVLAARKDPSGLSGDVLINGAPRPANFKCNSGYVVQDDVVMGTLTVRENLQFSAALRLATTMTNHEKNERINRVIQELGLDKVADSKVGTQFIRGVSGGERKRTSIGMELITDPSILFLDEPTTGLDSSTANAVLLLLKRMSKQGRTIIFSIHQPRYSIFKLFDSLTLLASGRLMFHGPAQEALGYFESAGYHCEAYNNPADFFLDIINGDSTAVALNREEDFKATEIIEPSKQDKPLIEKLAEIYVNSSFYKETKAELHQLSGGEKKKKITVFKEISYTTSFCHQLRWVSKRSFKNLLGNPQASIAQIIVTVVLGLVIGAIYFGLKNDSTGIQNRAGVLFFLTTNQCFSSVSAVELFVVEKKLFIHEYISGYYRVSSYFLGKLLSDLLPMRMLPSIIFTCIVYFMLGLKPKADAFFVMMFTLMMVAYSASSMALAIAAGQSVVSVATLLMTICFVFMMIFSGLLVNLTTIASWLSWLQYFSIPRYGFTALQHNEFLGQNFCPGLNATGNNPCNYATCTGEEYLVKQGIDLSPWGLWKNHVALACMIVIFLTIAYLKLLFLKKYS

For the compound `COC(=O)c1ccccc1N`, the call in [1], in [2], in test [3], in [4], in test [5] and in test [6] was inactive. In addition, the call in test [7], in test [8], in [9], in test [10], in test [11] and in test [12] was inactive. Further, the compound was classed as inactive in test [13], in [14], in test [15], in test [16], in [17] and in [18]. Besides, the call in [19] was inactive.
On to `CCCSC(=O)N(CCC)CCC`, for which the call in test [1], in test [2], in test [3], in test [5], in test [6] and in test [7] was inactive. For the same compound, the compound was called inactive in test [8], in [9], in [12], in [13], in test [14] and in test [15]. Also, the compound was classed as inactive in test [16], in test [17], in test [18] and in test [19]. Further, the AC50 in test [4] was 50 µM (active).
Take `O=[N+]([O-])C(Br)(CO)CO`: the compound was called inactive in test [1], in [2], in test [3], in test [5], in test [6] and in test [7]. For the same compound, the call in test [8], in [9], in test [10], in test [11], in test [12] and in test [13] was inactive. Besides, the outcome in test [14], in test [15], in test [16], in test [17], in test [18] and in test [19] was inactive. For the same compound, the AC50 in test [4] was 50 µM (active).
On to `C[N+](C)(C)CC1CO1` (stereo not drawn), for which the compound was classed as inactive in test [1], in [2], in test [3], in test [5], in test [6] and in test [7]. Moreover, the outcome in test [8], in test [9], in [11], in test [12], in test [13] and in test [14] was inactive. Also, the outcome in test [15], in [16], in test [17], in test [18] and in test [19] was inactive. In addition, the AC50 in test [4] is 50 µM (active).
